Among the test systems are NCI-H23 lung; NCI-H226 lung; NCI-H322M lung; HOP-62 NSCLC; NCI-H460 lung; HOP-92 NSCLC; NCI-H522 lung; A549/ATCC NSCLC; 786-0 renal; COLO 205 colon.
What all share (experiment): NCI-60 one-dose screen, 48 h (100 = growth as untreated, 0 = no growth, -100 = all killed)

“And” between values parts separate entries of the source, which are not always exact repeats. Identical values can stand only once. About 83,000 compounds went through this panel and 20% of them were active in at least one assay; those are over-represented in the sample as a whole.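 Interpretation: 100, growth as untreated; towards 0, rising growth inhibition; 0, no net growth; 0 to -100, cell death. Compounds scoring below 10 were considered active.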 The source made the active and inactive calls.

For `Cc1ccc(NS(=O)(=O)c2ccc(C)cc2)cc1`, the growth with NCI-H23 lung (10 µM unless noted) is 100% (inactive) and 98.2% (inactive); in the assay on NCI-H226 lung (10 µM unless noted), 95.9% (inactive) and 88.6% (inactive); with NCI-H322M lung (10 µM unless noted) it was 102% (inactive) and 91.5% (inactive); with HOP-62 NSCLC (10 µM unless noted), 98.5% (inactive) and 92.7% (inactive); in the assay on NCI-H460 lung (10 µM unless noted), 107% (inactive) and 106% (inactive); in the assay with HOP-92 NSCLC (10 µM unless noted) it was 100% (inactive) and 96.7% (inactive). Also, the growth in the assay with NCI-H522 lung (10 µM unless noted) is 97.9% (inactive) and 77.9% (inactive); with A549/ATCC NSCLC (10 µM unless noted) it was 88.1% (inactive) and 107% (inactive); in the assay on 786-0 renal (10 µM unless noted), 100% (inactive) and 99.3% (inactive); in the assay on COLO 205 colon (10 µM unless noted), 111% (inactive) and 103% (inactive).
Consider `COc1ccc(-c2cscc2N)cc1`, for which the growth was 79.4% (inactive) in the assay with NCI-H23 lung (10 µM); 74.2% (inactive) in the assay with NCI-H23 lung (100 µM); 106% (inactive) with NCI-H226 lung (10 µM); 86.6% (inactive) in the assay on NCI-H226 lung (100 µM); 95.6% (inactive) in the assay on NCI-H322M lung (10 µM); 73.9% (inactive) in the assay with NCI-H322M lung (100 µM). Besides, the growth is 55.8% (inactive) in the assay on HOP-62 NSCLC (10 µM); 57.6% (inactive) in the assay with HOP-62 NSCLC (100 µM); 83.5% (inactive) with NCI-H460 lung (10 µM); 33.8% (inactive) in the assay with NCI-H460 lung (100 µM); 68.7% [100 µM] (inactive) with HOP-92 NSCLC (10 µM unless noted); 34.8% [100 µM] (inactive) in the assay with NCI-H522 lung (10 µM unless noted). Moreover, the growth is 76.7% (inactive) in the assay on A549/ATCC NSCLC (10 µM); 46.1% (inactive) in the assay with A549/ATCC NSCLC (100 µM); 98.6% (inactive) with 786-0 renal (10 µM); 37.1% (inactive) in the assay with 786-0 renal (100 µM); 78% (inactive) in the assay on COLO 205 colon (10 µM); -68.1% (active) in the assay on COLO 205 colon (100 µM).
In the case of `CN1c2ccccc2C(C)(C)C12C=Cc1cc(O)ccc1O2` (stereo not drawn), the growth in the assay on NCI-H23 lung (10 µM unless noted) was 52.3% (inactive); with NCI-H226 lung (10 µM unless noted), 89% (inactive); in the assay on NCI-H322M lung (10 µM unless noted), 109% (inactive); in the assay with HOP-62 NSCLC (10 µM unless noted) it was 82.8% (inactive); with NCI-H460 lung (10 µM unless noted), 67.9% (inactive); in the assay with HOP-92 NSCLC (10 µM unless noted), -6.47% (active). The growth in the assay with NCI-H522 lung (10 µM unless noted) is -15.6% (active); in the assay on A549/ATCC NSCLC (10 µM unless noted), 75.2% (inactive); in the assay on 786-0 renal (10 µM unless noted), 87.1% (inactive); with COLO 205 colon (10 µM unless noted), 78.2% (inactive).
For the molecule `CCCCCCCCCCCCCCCCOP(=O)([O-])OCC[N+](C)(C)C`, the growth in the assay on NCI-H23 lung (10 µM unless noted) was 73.6% (inactive); in the assay on NCI-H226 lung (10 µM unless noted), 31.5% (inactive); in the assay with NCI-H322M lung (10 µM unless noted), 81.8% (inactive); with HOP-62 NSCLC (10 µM unless noted), 19.5% (inactive); with NCI-H460 lung (10 µM unless noted), 3.97% (active); in the assay on HOP-92 NSCLC (10 µM unless noted) it was -24.8% (active). Also, the growth with NCI-H522 lung (10 µM unless noted) was -55.1% (active); in the assay on A549/ATCC NSCLC (10 µM unless noted), 31.8% (inactive); in the assay on 786-0 renal (10 µM unless noted) it was 48.6% (inactive); with COLO 205 colon (10 µM unless noted), 10.6% (inactive).
For `Cc1ccnc(NC(c2ccccc2)c2ccc3cccnc3c2O)c1` (stereo not drawn), the growth in the assay on NCI-H23 lung (10 µM unless noted) was 47.8% (inactive); in the assay with NCI-H226 lung (10 µM unless noted) it was 57.8% (inactive); with NCI-H322M lung (10 µM unless noted), 38.4% (inactive); in the assay on HOP-62 NSCLC (10 µM unless noted), 54.1% (inactive); with NCI-H460 lung (10 µM unless noted), 5.96% (active); in the assay on HOP-92 NSCLC (10 µM unless noted), 67.8% (inactive). The growth in the assay on NCI-H522 lung (10 µM unless noted) was 7.12% (active); in the assay on A549/ATCC NSCLC (10 µM unless noted) it was 39% (inactive); in the assay on 786-0 renal (10 µM unless noted), 34.1% (inactive); in the assay on COLO 205 colon (10 µM unless noted) it was 36.8% (inactive).
For `O=C(O)c1c(Cl)c(Cl)c(Cl)c(Cl)c1-c1c2cc(I)c(=O)c(I)c-2oc2c(I)c(O)c(I)cc12`, the growth in the assay with NCI-H23 lung (10 µM) is 103% (inactive) and 91.8% (inactive) and 101% (inactive); in the assay on NCI-H23 lung (100 µM) it was -60% (active); in the assay with NCI-H226 lung (10 µM), 113% (inactive) and 99.1% (inactive) and 94.4% (inactive); in the assay with NCI-H226 lung (100 µM), 25.9% (inactive); in the assay on NCI-H322M lung (10 µM), 108% (inactive) and 109% (inactive) and 78.1% (inactive); in the assay on NCI-H322M lung (100 µM) it was 36.3% (inactive). Further, the growth was 108% (inactive) and 104% (inactive) and 125% (inactive) in the assay with HOP-62 NSCLC (10 µM); -66.5% (active) with HOP-62 NSCLC (100 µM); 102% (inactive) and 115% (inactive) and 98.1% (inactive) with NCI-H460 lung (10 µM); 98.8% (inactive) with NCI-H460 lung (100 µM); 125% (inactive) and 43.3% (inactive) and -9.83% (active) in the assay with HOP-92 NSCLC (10 µM); -22.3% (active) in the assay with HOP-92 NSCLC (100 µM). The growth in the assay on NCI-H522 lung (10 µM) is 107% (inactive) and 97.2% (inactive) and 57% (inactive); with NCI-H522 lung (100 µM) it was -61% (active); in the assay on A549/ATCC NSCLC (10 µM), 103% (inactive) and 106% (inactive) and 96.4% (inactive); with A549/ATCC NSCLC (100 µM), 25.2% (inactive); in the assay on 786-0 renal (10 µM) it was 109% (inactive) and 115% (inactive) and 112% (inactive); in the assay with 786-0 renal (100 µM), 8.48% (active). For the same molecule, the growth with COLO 205 colon (10 µM) was 121% (inactive) and 108% (inactive) and 119% (inactive); in the assay on COLO 205 colon (100 µM), -59.9% (active).
As for `CCC(CCCN(CC)CCc1ccccc1)OC(=O)c1cc(OC)c(OC)c(OC)c1` (stereo not drawn), the growth in the assay with NCI-H23 lung (10 µM unless noted) was 81.5% (inactive); in the assay with NCI-H226 lung (10 µM unless noted), 89.7% (inactive); in the assay on NCI-H322M lung (10 µM unless noted), 72.2% (inactive); in the assay with HOP-62 NSCLC (10 µM unless noted), 68.7% (inactive); with NCI-H460 lung (10 µM unless noted), 101% (inactive); in the assay on HOP-92 NSCLC (10 µM unless noted) it was 86.4% (inactive). Also, the growth in the assay on NCI-H522 lung (10 µM unless noted) was 69.6% (inactive); in the assay on A549/ATCC NSCLC (10 µM unless noted) it was 75.1% (inactive); in the assay with 786-0 renal (10 µM unless noted) it was 89.9% (inactive); in the assay on COLO 205 colon (10 µM unless noted), 81.1% (inactive).
For the molecule `CC1(C)CC([P+](c2ccccc2)(c2ccccc2)c2ccccc2)=NN1`, the growth in the assay on NCI-H23 lung (10 µM unless noted) is 28.1% (inactive); with NCI-H226 lung (10 µM unless noted) it was 53.1% (inactive); in the assay with NCI-H322M lung (10 µM unless noted), 81.1% (inactive); in the assay on HOP-62 NSCLC (10 µM unless noted) it was 76.6% (inactive); with NCI-H460 lung (10 µM unless noted), 17.2% (inactive); in the assay on HOP-92 NSCLC (10 µM unless noted), -1.14% (active). In addition, the growth with NCI-H522 lung (10 µM unless noted) is 27.4% (inactive); with A549/ATCC NSCLC (10 µM unless noted), 37.1% (inactive); in the assay on 786-0 renal (10 µM unless noted) it was 80.4% (inactive); in the assay on COLO 205 colon (10 µM unless noted) it was -49.9% (active).
For the molecule `O=Nc1ccccc1N=O`, the growth with NCI-H23 lung (10 µM unless noted) was 71.9% (inactive); in the assay on NCI-H226 lung (10 µM unless noted) it was 88.5% (inactive); with NCI-H322M lung (10 µM unless noted) it was 84.2% (inactive); with HOP-62 NSCLC (10 µM unless noted), 96% (inactive); with NCI-H460 lung (10 µM unless noted) it was 93.5% (inactive); in the assay with HOP-92 NSCLC (10 µM unless noted), 107% (inactive). Moreover, the growth in the assay on NCI-H522 lung (10 µM unless noted) was -60.8% (active); in the assay with A549/ATCC NSCLC (10 µM unless noted), 86.2% (inactive); in the assay with 786-0 renal (10 µM unless noted) it was 116% (inactive); with COLO 205 colon (10 µM unless noted) it was 83.4% (inactive).
On to `Cc1ccc(N=C=C(c2ccccc2)c2ccccc2)cc1`, for which the growth was 81% (inactive) in the assay with NCI-H23 lung (10 µM unless noted); 90.3% (inactive) in the assay on NCI-H226 lung (10 µM unless noted); 98.1% (inactive) with NCI-H322M lung (10 µM unless noted); 104% (inactive) in the assay with HOP-62 NSCLC (10 µM unless noted); 97.3% (inactive) in the assay on NCI-H460 lung (10 µM unless noted); 79.2% (inactive) in the assay with HOP-92 NSCLC (10 µM unless noted). The growth with NCI-H522 lung (10 µM unless noted) was 76% (inactive); in the assay on A549/ATCC NSCLC (10 µM unless noted), 97.5% (inactive); with 786-0 renal (10 µM unless noted), 70.1% (inactive); with COLO 205 colon (10 µM unless noted), 114% (inactive).
`O=C1OCc2cccc3cccc1c23`: the growth in the assay on NCI-H23 lung (10 µM unless noted) is 101% (inactive); in the assay on NCI-H226 lung (10 µM unless noted), 91.4% (inactive); in the assay on NCI-H322M lung (10 µM unless noted) it was 119% (inactive); in the assay on HOP-62 NSCLC (10 µM unless noted) it was 113% (inactive); in the assay on NCI-H460 lung (10 µM unless noted), 104% (inactive); in the assay on HOP-92 NSCLC (10 µM unless noted), 80.8% (inactive). Also, the growth is 108% (inactive) in the assay on NCI-H522 lung (10 µM unless noted), 78.9% (inactive) in the assay with A549/ATCC NSCLC (10 µM unless noted), 110% (inactive) in the assay with 786-0 renal (10 µM unless noted) and 115% (inactive) with COLO 205 colon (10 µM unless noted).

For the origin of these results see PubChem BioAssay (NCI).
